An excerpt weighted towards active compounds, which were near 2.8% of everything screened.
p-CIP stab down – lowers stability of the mouse p/CIP coactivator protein | Q05BA5 | F442A p/CIP-EGFP cells, EGFP fluorescence, 16 h | decrease of EGFP signal, % at 10 µM | 290,000 compounds, 0.01% hits;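 active = EGFP signal decrease of at least 30% at 10 µM or well 3 SD below plate mean, unless failing retest; inactive = the rest, including hits failing retest or dose response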
Target sequence (Q05BA5 1-1403): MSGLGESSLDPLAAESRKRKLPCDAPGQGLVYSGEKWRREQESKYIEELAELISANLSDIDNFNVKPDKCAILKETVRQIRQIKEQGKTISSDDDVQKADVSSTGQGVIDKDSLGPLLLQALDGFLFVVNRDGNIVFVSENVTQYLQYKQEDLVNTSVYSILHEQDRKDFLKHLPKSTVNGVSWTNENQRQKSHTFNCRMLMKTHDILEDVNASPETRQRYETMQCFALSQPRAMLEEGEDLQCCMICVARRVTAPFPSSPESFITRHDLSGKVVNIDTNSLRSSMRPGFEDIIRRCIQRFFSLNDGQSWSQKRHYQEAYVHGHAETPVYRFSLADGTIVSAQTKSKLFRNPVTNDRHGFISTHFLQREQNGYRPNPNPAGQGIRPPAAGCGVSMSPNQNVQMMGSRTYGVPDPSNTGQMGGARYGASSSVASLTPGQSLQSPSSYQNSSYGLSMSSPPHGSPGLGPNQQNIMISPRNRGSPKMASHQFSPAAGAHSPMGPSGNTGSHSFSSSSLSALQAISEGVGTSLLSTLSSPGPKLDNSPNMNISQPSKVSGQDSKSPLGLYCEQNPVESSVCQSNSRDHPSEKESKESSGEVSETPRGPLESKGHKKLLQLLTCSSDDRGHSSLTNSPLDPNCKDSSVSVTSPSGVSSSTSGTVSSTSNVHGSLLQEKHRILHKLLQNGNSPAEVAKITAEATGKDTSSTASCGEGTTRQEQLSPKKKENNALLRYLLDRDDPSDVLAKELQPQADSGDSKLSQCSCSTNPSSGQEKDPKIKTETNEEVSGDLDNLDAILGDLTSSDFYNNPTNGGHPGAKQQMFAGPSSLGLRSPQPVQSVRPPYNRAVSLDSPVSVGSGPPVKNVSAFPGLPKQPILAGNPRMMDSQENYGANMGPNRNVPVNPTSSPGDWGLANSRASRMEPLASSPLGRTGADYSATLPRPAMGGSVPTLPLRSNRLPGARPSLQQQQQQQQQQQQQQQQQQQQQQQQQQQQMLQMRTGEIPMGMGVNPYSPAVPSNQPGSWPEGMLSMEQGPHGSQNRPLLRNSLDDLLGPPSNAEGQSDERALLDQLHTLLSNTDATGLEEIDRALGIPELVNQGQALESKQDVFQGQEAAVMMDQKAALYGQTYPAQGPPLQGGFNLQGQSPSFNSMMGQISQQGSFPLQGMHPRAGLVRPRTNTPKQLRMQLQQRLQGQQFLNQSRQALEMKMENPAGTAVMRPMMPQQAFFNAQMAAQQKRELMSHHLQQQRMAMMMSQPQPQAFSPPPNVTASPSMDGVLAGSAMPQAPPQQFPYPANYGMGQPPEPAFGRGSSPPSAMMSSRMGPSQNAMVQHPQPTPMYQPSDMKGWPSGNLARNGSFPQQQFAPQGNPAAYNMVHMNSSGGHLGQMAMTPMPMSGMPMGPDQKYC
PolyA inh – inhibitors of polyadenylation in S. cerevisiae | S. cerevisiae SKY197-pL101 polyadenylation reporter, beta-gal luminescence; efflux-impaired pdr1/pdr3 knockout yeast; score 100 = 6 SD above DMSO | activity score, % at 12 µM | 300,000 compounds, 0.02% hits | AID 1875;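 active = lowest replicate activity score at least 50, where 100 means six control SD above control mean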;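 also: yeast exposed to compound for 9 h at 30 °C; higher score means more reporter readthrough which indicates perturbed polyadenylation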
HIF activator – HIF pathway transcriptional activation. U2OS HRE-luciferase reporter, luminescence; normalized: DMSO 0%, desferrioxamine 100%. activation, % at 7.5 µM (by protocol). 300,000 compounds, 0.32% hits. AID 1910;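 active = mean activation of at least 10% of the iron chelator positive control signal, with at least half of replicates also reaching 10%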
Platelet DG rel – modulates dense granule release in human platelets; human platelet-rich plasma, SFLLRN dense granule ATP release, luminescence; inhibition, %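 (compounds screened at 7.5 µM in platelet-rich plasma)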; 300,000 compounds, 0.22% hits;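 active = mean replicate score, as percent of positive control, at or above 50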
AHR activator – activators of human aryl hydrocarbon receptor; P35869; AHR-responsive luciferase reporter cells, luminescence; activation, % at 5 µM; 320,000 compounds, 2.5% hits; AID 2796; in the data active = activation above about 47%;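 also: 0% = vehicle wells and 100% = reference agonist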
Numbers without * were called inactive; . = not tested or not shown.

SMILES | p-CIP stab down | PolyA inh | HIF activator | Platelet DG rel | AHR activator
CCCSc1ccc2nc(NC(=O)OC)[nH]c2c1 | -11.6 | 1.3 | 2.8 | 1.7 | 53.7*
Cc1ccc(N(CC(=O)N/N=C/c2cc(C)n(-c3ccccc3C)c2C)S(C)(=O)=O)cc1 | 21.8* | -5.0 | -0.3 | -13.2 | -0.6
O=C1C(c2ccnc3ccccc23)=C(O)c2ccccc21 | -15.4 | 0.3 | 0.1 | 19.5 | 53.9*
CCOc1ccc(Nc2nc(C)cc(C)c2C#N)cc1 | 5.6 | -6.6 | 0.0 | 1.6 | 79.7*
OCc1ccccc1OCCOc1ccc(Cl)c2cccnc12 | 10.8 | -9.2 | 1.8 | 3.7 | 9.8
COc1cc(C(=O)N/N=C(\c2ccccc2)c2ccccn2)cc(OC)c1OC | -5.0 | -30.3 | 64.3* | 6.6 | 24.7
Cc1nc2c3cnn(-c4ccccc4)c3ncn2n1 | 2.9 | -1.7 | 0.6 | -0.5 | 68.5*
CCc1nonc1NC(=O)c1oc2ccc(F)cc2c1C | 1.9 | 19.4 | 2.1 | -2.0 | 61.1*
COc1ccc(/C=N/NC(=O)c2nc(-c3ccccc3)cc(-c3ccccc3)n2)cc1O | -21.6 | -9.9 | 0.8 | 0.1 | 52.1*
CCC(=O)Oc1ccc2c(c1)O/C(=C\c1ccco1)C2=O | -2.8 | 3.9 | 0.3 | 1.8 | -2.9
Cc1ccccc1-c1cn(-c2ccccc2)c(=S)[nH]1 | -9.2 | -21.9 | -6.2 | 17.1 | 19.8
COc1ccc(/C=C/c2c(-c3cccc(C)c3)oc3ccc(N4CCOCC4)cc23)cc1 | . | 13.3 | 0.4 | 3.1 | 62.3*
CNc1nc(SCc2ccc(C)cc2)nc2c1CCCC2 | -24.1 | -0.6 | 1.7 | 1.5 | 11.0
CC(C)(C)c1ccc(-c2nnc(N)s2)cc1 | 2.2 | -8.7 | 0.2 | 4.7 | 62.8*
COc1ccccc1/C=C1\SC(=S)N(CCC(=O)NNC(=O)c2ccccc2O)C1=O | 2.7 | 4.3 | 0.2 | 8.0 | 56.4*
COC(=O)c1c(C)noc1-c1ccc(Cl)cc1 | -2.4 | -6.0 | -0.4 | 1.9 | -2.7
CCN(c1ccccc1)S(=O)(=O)c1ccc(Cl)c(NC(=O)COC(=O)c2cc(O)c3ccccc3c2O)c1 | -9.4 | 7.1 | 2.2 | 8.6 | 122.7*
Cc1ccsc1C1Nc2ccccc2-c2nc3ccccc3n21 (centres undefined) | 6.3 | -20.1 | 2.0 | -3.1 | 81.5*
Nc1cc(C(F)(F)F)ccc1NCCc1ccccn1 | -0.2 | -7.9 | -0.4 | -1.2 | 63.6*
O=C(N/N=C/c1c(F)cccc1Cl)c1ccc(Cn2cc(Br)cn2)o1 | -8.8 | 12.9 | -0.5 | -7.7 | 48.6*
COC(=O)c1sccc1NC(=O)c1ccc(Cl)s1 | 4.9 | -16.5 | -0.1 | -6.7 | 20.4
CNCc1ccccc1OCC(=O)Nc1ccccc1OC | -10.8 | -3.3 | 0.4 | 13.7 | 69.3*
Cc1ccc(N(C)C(=O)c2cc(S(=O)(=O)N3CCCC3)cn2C)cc1 | 7.5 | 42.5 | 0.3 | -5.6 | -0.1
COc1ccc(Cl)cc1NC(=O)CN(C)C(=O)c1sc2ccccc2c1Cl | . | . | . | . | 19.7
Cc1ccc(NC(=O)c2cccc(S(=O)(=O)N(C)C3CCCCC3)c2)nc1 | . | 7.7 | -0.1 | -10.1 | 2.8
SMILES | p-CIP stab down | PolyA inh | HIF activator | Platelet DG rel | AHR activator
O=S(=O)(Nc1nc2ccccc2nc1N1CCc2ccccc2C1)c1ccc(Cl)cc1 | 8.8 | -4.2 | -3.0 | 10.6 | 63.3*
O=C(c1ccc(F)cc1)N(Cc1cccs1)C1CCS(=O)(=O)C1 (centres undefined) | -8.6 | 23.0 | 166.6* | -1.1 | 0.9
CCSc1nsc(NC(=O)Nc2ccccc2F)n1 | 21.7 | -0.7 | 3.5 | -0.6 | 78.2*
COc1ccc(Nc2nc(C)cc(C)c2C#N)cc1 | -6.1 | -11.9 | -0.1 | -1.5 | 65.4*
CC(=O)Nc1ccc(N2CCc3c(C)c(C#N)c4nc5ccccc5n4c32)cc1 | -0.4 | -9.8 | 4.4 | 7.6 | 4.7
CC(=O)Nc1ccc(C(=O)CSc2cc(C)c3cccc(C)c3n2)cc1 | 1.3 | -14.0 | 0.1 | -11.4 | 65.9*
COc1ccc(Cl)cc1Nc1nc(C)cc(C)c1C(N)=O | -5.1 | 15.5 | -0.1 | 1.8 | 59.5*
CCCn1c(SCC(=O)NC2CCCCC2)nnc1-c1ccncc1 | -4.5 | 22.1 | 0.0 | -1.2 | 3.0
Nc1cc(Nc2ccc(Br)cc2)nc(N)n1 | 2.8 | 7.3 | -0.1 | -5.2 | 61.9*
COc1ccc(C(CNC(=O)c2oc3ccccc3c2C)N2CCCC2)cc1 (centres undefined) | . | . | . | . | 47.5*
O=C1Nc2ccccc2/C1=C/c1ccccc1Cl | -12.3 | 13.7 | 0.4 | -1.6 | 58.6*
CC(C(=O)Nc1ccccc1F)N1CCN(C)CC1 (centres undefined) | -4.1 | 5.5 | 0.6 | -4.1 | 1.0
COc1ccc(NC(=O)c2cc(S(=O)(=O)N3CCOCC3)cn2C)cc1Cl | 2.8 | -4.8 | 0.1 | 2.5 | 6.0
CCn1c(SCC(=O)Nc2ccc3c(c2)OCO3)nnc1C1CC1 | 9.8 | 7.9 | -1.2 | 8.9 | 19.8
Cc1c(C(=O)O)sc2ncn(C)c(=O)c12 | 2.0 | -12.3 | 0.4 | 5.1 | 2.9
CCOC(=O)CN(C(=O)c1snc(C(N)=O)c1N)C(C(=O)NC1CCCCC1)c1ccc(F)cc1 (centres undefined) | -5.4 | 12.0 | -0.3 | -0.9 | 0.7
CCOc1ccccc1C(=O)N(Cc1ccccc1)Cc1cc2cc3c(cc2[nH]c1=O)OCCO3 | . | 4.7 | -0.3 | -3.6 | 1.0
COc1cccc(NC(=S)N2CCN(C/C=C/c3ccccc3)CC2)c1 | -13.6 | -5.4 | 0.9 | 3.5 | 0.2
N#Cc1ccccc1OCC(=O)Nc1nnc(C2CC2)s1 | . | . | . | . | 64.4*
COc1ccc(/C=N/Nc2ncc(-c3ccccc3)cn2)c(OC)c1 | 3.4 | -22.2 | -0.2 | 5.9 | -2.8
CCc1ccc(NC(=S)/N=C(\N)Nc2nc(C)c3cc(CC)ccc3n2)cc1 | -10.2 | -6.0 | 0.0 | -1.3 | -2.3
Cc1ccc(S(=O)(=O)N(C)C)cc1NC(=S)Nc1cccc2ccccc12 | -6.4 | 8.2 | 1.3 | 10.6 | 58.9*
O=C(O)c1ccc(S(=O)(=O)c2ccc3c(c2)C(=O)N(c2ccc(Br)cc2)C3=O)cc1 | -10.6 | 10.7 | 0.6 | 3.1 | -0.1
C=CCNC(=S)NS(=O)(=O)c1cccs1 | -10.0 | 8.5 | -0.2 | -1.9 | 3.6
C/C(CC(=O)Nc1ccc(N(C)C)cc1)=N\NC(=O)c1cnccn1 | -3.9 | -6.1 | 0.1 | 16.2 | 51.6*
SMILES | p-CIP stab down | PolyA inh | HIF activator | Platelet DG rel | AHR activator
O=C(Nc1nc2ccccc2[nH]1)C1CCCO1 (centres undefined) | -4.0 | -8.7 | . | 6.7 | 1.1
COc1ccc(/C=C2\SC(=O)N(CCC(=O)N(C)C3CCS(=O)(=O)C3)C2=O)cc1 (centres undefined) | -1.5 | 3.6 | 64.3* | 8.6 | 0.1
N=c1c(C(=O)NC2CCCC2)cc2c(=O)n3ccccc3nc2n1C1CCCC1 | -16.6 | 2.6 | -0.2 | 3.1 | 6.3
O=C(CCC(F)(F)F)N1CCCC(N2CCN(c3cccc(Cl)c3)CC2)C1 (centres undefined) | . | -2.1 | 2.1 | -8.2 | 2.5
C(=N\Nc1ncnc2sc3c(c12)CCC3)/c1cccs1 | 5.7 | -19.4 | 3.3 | -11.0 | 56.2*
C/C(=C\C(=O)c1ccc(C)o1)Nc1ccc2c(c1)OCO2 | 1.8 | -13.3 | 1.4 | 1.4 | 13.7
CCn1ncc(C(=O)Nc2ccccc2C)c1C | -1.6 | 11.6 | -0.1 | -0.5 | -1.6
CCOC(=O)c1c[nH]c2ccc3ccccc3c2c1=O | 9.6 | -2.1 | -1.8 | 5.5 | 7.2

Bioassay records as filed in PubChem BioAssay.
